How the values were obtained:
Assay in all cases: DAPPL (digital affinity profiling via proximity ligation, sequencing); 10 mM Tris-HCl pH 7.5, 50 mM NaCl, 1 mM DTT, 4% glycerol, room temperature, 30 min; GST-TFs on glutathione beads, 16-mer random dsDNA library, 0.1% formaldehyde crosslink after washing; high values mean tight binding
Conditions in all cases: protein: recombinant; tags: N-terminal GST; dsDNA, one strand shown
FLI1 = target: T1, FLI1 (Homo sapiens, UniProt Q01543 1-452)
T1 sequence: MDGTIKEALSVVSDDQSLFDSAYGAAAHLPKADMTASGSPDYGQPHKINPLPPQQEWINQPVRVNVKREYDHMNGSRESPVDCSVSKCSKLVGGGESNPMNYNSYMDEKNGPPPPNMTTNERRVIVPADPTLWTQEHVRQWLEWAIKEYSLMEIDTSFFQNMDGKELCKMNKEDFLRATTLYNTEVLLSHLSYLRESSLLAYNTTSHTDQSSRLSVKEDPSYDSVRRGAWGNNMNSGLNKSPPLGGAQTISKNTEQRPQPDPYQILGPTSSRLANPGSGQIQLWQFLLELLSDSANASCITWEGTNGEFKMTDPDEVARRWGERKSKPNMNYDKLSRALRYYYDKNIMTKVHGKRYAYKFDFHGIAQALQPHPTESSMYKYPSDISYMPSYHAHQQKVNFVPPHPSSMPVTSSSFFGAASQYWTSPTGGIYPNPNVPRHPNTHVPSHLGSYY
How it was run: (§1)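 Human transcription factors fused to GST were expressed in yeast, captured on glutathione beads, given DNA barcodes and pooled with a GST-only negative control. Pools were incubated with 200 nmole of a 16-mer random double-stranded DNA library in Tris/NaCl/DTT/glycerol buffer at room temperature for 30 min. They were then washed, crosslinked with 0.1% formaldehyde, proximity-ligated (BsaI/T4 ligase, 1 h, 37 °C), PCR-amplified and sequenced on an Illumina NextSeq500. Binding signal is each 6-mer's read frequency for a factor divided by its frequency for the GST control.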

ELK3 = target: T2, ELK3 (Homo sapiens, UniProt P41970 1-407)
T2 sequence: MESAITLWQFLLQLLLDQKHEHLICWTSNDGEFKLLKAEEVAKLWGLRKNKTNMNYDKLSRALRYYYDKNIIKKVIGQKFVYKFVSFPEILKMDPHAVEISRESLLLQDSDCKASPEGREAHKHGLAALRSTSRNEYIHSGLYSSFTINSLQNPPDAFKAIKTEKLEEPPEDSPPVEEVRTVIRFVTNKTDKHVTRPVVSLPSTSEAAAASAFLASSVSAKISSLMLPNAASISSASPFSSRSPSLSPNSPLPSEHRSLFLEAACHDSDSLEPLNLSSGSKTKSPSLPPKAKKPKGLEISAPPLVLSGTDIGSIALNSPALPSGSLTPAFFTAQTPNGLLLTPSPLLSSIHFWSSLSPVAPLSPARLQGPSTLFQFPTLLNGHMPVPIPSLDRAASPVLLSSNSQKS
How it was run: as §1

SPIC = target: T3, SPIC (Homo sapiens, UniProt Q8N5J4 1-248)
T3 sequence: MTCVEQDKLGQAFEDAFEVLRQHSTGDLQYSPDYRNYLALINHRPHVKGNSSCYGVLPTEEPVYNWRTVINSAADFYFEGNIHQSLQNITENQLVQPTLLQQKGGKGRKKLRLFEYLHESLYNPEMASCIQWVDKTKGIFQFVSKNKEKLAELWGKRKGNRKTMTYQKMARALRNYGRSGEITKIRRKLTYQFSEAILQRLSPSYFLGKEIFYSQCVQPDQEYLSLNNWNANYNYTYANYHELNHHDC
How it was run: as §1

ELK4 = target: T4, ELK4 (Homo sapiens, UniProt P28324-2 1-405)
T4 sequence: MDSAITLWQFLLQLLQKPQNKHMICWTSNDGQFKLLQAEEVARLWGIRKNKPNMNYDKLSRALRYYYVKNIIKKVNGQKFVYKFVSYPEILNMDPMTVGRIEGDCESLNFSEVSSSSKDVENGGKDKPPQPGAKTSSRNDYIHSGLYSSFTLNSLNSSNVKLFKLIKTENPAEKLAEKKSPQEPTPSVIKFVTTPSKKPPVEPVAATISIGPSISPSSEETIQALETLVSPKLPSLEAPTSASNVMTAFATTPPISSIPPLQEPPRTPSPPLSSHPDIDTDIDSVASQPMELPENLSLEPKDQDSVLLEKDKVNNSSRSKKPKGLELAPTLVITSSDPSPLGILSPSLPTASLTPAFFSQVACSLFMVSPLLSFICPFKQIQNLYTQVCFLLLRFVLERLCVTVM
How it was run: as §1

ELF3 = target: T5, ELF3 (Homo sapiens, UniProt P78545 1-371)
T5 sequence: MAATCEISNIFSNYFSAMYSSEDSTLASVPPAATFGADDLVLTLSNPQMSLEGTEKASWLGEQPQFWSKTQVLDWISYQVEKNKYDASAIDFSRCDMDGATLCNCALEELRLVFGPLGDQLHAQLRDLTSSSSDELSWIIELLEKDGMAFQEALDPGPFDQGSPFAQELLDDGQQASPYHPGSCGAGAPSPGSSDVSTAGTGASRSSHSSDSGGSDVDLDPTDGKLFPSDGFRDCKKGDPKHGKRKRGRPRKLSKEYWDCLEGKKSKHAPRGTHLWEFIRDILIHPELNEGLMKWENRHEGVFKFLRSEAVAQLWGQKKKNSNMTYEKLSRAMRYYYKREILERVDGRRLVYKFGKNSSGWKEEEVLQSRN
How it was run: as §1

ETV1 = ETV1 (Homo sapiens, UniProt P50549 1-477)
ETV1, sequence (P50549 whole entry): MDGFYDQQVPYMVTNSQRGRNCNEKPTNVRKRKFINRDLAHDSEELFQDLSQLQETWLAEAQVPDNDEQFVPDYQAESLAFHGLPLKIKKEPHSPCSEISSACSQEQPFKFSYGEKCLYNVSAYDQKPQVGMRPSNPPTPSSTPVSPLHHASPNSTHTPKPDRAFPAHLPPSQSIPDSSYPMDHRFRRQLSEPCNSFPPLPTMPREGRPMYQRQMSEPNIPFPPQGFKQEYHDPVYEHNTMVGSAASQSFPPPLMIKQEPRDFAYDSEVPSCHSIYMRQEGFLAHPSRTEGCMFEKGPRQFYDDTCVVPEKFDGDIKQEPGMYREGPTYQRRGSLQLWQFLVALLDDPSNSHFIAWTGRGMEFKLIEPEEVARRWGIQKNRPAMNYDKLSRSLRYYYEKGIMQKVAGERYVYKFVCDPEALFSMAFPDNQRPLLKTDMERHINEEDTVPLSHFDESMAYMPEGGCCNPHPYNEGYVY
How it was run: as §1

ERF = target: T6, ERF (Homo sapiens, UniProt P50548 1-548)
T6 sequence: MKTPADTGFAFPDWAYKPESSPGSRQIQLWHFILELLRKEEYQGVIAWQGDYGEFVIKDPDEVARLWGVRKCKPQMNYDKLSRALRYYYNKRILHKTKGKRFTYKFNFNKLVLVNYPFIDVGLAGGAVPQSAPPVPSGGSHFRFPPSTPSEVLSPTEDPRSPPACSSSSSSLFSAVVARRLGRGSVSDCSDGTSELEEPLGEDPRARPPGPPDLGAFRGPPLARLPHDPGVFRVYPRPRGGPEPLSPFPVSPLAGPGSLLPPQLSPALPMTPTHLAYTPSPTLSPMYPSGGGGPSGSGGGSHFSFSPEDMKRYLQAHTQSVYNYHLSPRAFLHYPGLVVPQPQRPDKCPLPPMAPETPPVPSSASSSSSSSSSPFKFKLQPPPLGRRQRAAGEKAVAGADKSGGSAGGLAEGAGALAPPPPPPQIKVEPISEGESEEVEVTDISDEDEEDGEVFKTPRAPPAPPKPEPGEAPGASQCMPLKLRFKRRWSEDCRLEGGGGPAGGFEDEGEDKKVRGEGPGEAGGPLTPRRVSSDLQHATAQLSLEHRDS
How it was run: as §1

ETS2 = target: T7, ETS2 (Homo sapiens, UniProt P15036 1-469)
T7 sequence: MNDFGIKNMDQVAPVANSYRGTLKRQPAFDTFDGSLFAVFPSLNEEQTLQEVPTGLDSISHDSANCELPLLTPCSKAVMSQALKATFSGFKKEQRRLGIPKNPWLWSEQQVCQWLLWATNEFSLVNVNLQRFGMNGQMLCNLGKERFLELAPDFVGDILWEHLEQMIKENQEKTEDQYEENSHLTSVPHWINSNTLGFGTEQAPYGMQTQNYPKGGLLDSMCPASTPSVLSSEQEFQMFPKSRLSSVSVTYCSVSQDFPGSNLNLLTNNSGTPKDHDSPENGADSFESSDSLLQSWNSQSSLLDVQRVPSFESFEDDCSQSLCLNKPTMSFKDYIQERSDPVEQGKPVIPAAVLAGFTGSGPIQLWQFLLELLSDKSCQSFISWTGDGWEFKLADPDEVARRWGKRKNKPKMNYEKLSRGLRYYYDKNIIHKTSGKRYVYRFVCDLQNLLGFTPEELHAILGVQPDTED
How it was run: as §1

ETV6 = ETV6 (Homo sapiens, UniProt P41212 1-452)
ETV6, sequence (P41212 whole entry): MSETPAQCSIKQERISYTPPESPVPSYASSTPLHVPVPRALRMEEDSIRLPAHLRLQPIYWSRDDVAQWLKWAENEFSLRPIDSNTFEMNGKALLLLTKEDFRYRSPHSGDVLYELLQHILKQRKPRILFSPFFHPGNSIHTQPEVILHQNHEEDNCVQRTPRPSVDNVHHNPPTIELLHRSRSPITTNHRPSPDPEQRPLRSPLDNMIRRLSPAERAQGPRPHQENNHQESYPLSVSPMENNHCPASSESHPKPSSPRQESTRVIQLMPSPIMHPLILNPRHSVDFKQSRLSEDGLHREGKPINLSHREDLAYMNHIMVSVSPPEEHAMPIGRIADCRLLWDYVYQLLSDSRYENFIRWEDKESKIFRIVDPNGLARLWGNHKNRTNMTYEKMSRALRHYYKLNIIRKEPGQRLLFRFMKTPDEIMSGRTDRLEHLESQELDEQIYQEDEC
How it was run: as §1

Sequence: TAAGGG
- binding signal (FLI1): 1.01 fold enrichment (6-mer frequency, TF over GST control)
- binding signal (ELK3): 1.04 fold enrichment (6-mer frequency, TF over GST control)
- binding signal (SPIC): 1.18 fold enrichment (6-mer frequency, TF over GST control)
- binding signal (ELK4): 1.1 fold enrichment (6-mer frequency, TF over GST control)
- binding signal (ELF3): 1.09 fold enrichment (6-mer frequency, TF over GST control)
- binding signal (ETV1): 1.05 fold enrichment (6-mer frequency, TF over GST control)
- binding signal (ERF): 1.01 fold enrichment (6-mer frequency, TF over GST control)
- binding signal (ETS2): 1 fold enrichment (6-mer frequency, TF over GST control)
- binding signal (ETV6): 1.01 fold enrichment (6-mer frequency, TF over GST control)
